Compounds with a hit are over-represented: about 18% of the library has one in this group of screens.
KAT2A inh = qHTS Assay for Inhibitors of GCN5L2 | Histone acetyltransferase KAT2A (Homo sapiens), Q92830 | GCN5L2 HAT assay, ThioGlo1 CoA-SH fluorescence | Potency, µM (series often up to 58.9 µM), inactives show at the highest dose activity change, negative = inhibition, actives largely listed as inhibitors | actives 0.21% (n = 390,000) | AID 504327, 2011
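Titration-based screen in which CoA formation is detected via maleimide probe ThioGlo1 (50uM) turning fluorescent on thiol reaction; substrates H3(1-25) 75uM and acetyl-CoA 70uM, GCN5L2 20nM, 20 min incubation at room temperature.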
PLK1 PBD block = qHTS for Inhibitors of PLK1-PDB (polo-like kinase 1 - polo-box domain): Primary Screen; Plk1 PBD binding of FITC phosphopeptide, fluorescence polarization; Potency, µM, for the others: max response, negative = inhibition, usual class: inhibitors; actives 2.8% (n = 360,000); note: series mostly up to about 57 µM; nearly all actives have a fitted effect of over 65% in size
Target sequence (P53350 whole entry, looked up, the tested form may be a part): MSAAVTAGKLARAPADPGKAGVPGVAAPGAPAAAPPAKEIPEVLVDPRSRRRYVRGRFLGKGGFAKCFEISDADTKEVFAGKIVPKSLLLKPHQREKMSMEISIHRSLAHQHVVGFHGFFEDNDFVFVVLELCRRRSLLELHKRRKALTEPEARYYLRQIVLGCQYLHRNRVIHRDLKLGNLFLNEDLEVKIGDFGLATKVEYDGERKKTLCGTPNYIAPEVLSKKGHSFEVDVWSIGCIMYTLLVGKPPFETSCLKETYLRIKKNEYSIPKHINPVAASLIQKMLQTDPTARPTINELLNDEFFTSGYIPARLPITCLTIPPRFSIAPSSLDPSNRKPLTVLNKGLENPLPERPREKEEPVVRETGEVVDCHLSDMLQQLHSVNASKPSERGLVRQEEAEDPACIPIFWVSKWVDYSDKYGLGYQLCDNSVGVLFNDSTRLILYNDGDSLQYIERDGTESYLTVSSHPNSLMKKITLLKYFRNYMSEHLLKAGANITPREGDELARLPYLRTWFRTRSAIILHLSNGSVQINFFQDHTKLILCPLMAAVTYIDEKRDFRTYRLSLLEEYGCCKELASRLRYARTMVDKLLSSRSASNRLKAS
TDP1 block = qHTS Assay for Inhibitors of Tyrosyl-DNA Phosphodiesterase (TDP1) | Tyrosyl-DNA phosphodiesterase 1 (Homo sapiens), Q9NUW8 | Potency, µM (titrated, usually from 130 µM), inactives show at the highest dose activity change, negative = inhibition, most hits filed as inhibitors | recombinant TDP1, AlphaScreen DNA substrate cleavage | actives 0.28% (n = 350,000); note: nearly all actives have a fitted effect of over 40% in size
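Here, a 5' biotin and 3' phosphotyrosine-FITC DNA oligonucleotide reports Tdp1 activity: intact substrate bridges AlphaScreen beads, while cleavage leaves a 3' phosphate and drops signal. All incubations at room temperature.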
TDP1 cell CPT = qHTS for Inhibitors of human tyrosyl-DNA phosphodiesterase 1 (TDP1): qHTS in cells in presence of CPT; actives 12% (n = 420,000); Potency, µM (doses to about 46.2 µM), inactives show at the top dose activity change, negative = growth inhibition, hits mostly inhibitors; chicken DT40 Tdp1-/-;hTDP1 cells + 20 nM CPT, ATP luminescence, 48 h; note: nearly all actives have a fitted effect of over 55% in size
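Cell growth measured by CellTiter-Glo luminescence after a minimum 48 h, 37 C compound exposure with 20 nM CPT in Tdp1-knockout DT40 cells stably expressing hTDP1, seeded 400/well; qHTS titration format.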
DT40 TDP1 no CPT = qHTS for Inhibitors of human tyrosyl-DNA phosphodiesterase 1 (TDP1): qHTS in cells in absence of CPT | DT40 Tdp1-/- hTDP1 cells, no CPT, ATP luminescence, 48 h | Potency, µM (doses to about 46.2 µM), for inactives: at the highest dose activity change, negative = growth inhibition, usual class: inhibitors | actives 15% (n = 420,000) | AID 686978, 2013; note: nearly all actives have a fitted effect of over 55% in size
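No-CPT arm: Tdp1-/-;hTDP1 DT40 cells (400/well) plus compounds, incubated ≥48 hr at 37 °C. Readout CellTiter-Glo luminescence.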
VDR inhibitor = Inhibitors of the vitamin D receptor (VDR): qHTS. VDR-SRC2-3 peptide fluorescence polarization, 2 h. Potency, µM, for the others: max response, negative = inhibition, most hits filed as inhibitors. actives 0.93% (n = 400,000). AID 504847, 2011. Vitamin D3 receptor (Homo sapiens), P11473
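Signal is fluorescence polarization, reporting how far test compounds block the interaction of VDR with the SRC2-3 coregulator peptide after a 2 h room-temperature incubation.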
* marks the source's active call; other numbers are inactive results; u = inconclusive; x = no result shown; [ ] = dose if it differs, or a comment. Calls come from the whole dose curve; as a rule, active = well fitted curve in the direction sought with a large enough effect; inconclusive = small, poorly fitted or top-dose-only effect, or another doubt; inactive = no such curve, though single readings can be large; an effect the other way counts as inactive or inconclusive. % is set by controls: 0 for no effect and ±100 for the full control effect; potency is the fitted concentration of half-maximal effect.

SMILES | KAT2A inh | PLK1 PBD block | TDP1 block | TDP1 cell CPT | DT40 TDP1 no CPT | VDR inhibitor
CN1[C@H]2CC(=O)C[C@@H]1[C@@H](O)C2 | -5%[21.4 µM] | x | 6%[21 µM] | x | x | 0%
CN1[C@@H](C[C@@H](O)c2ccccc2)CCC[C@@H]1C[C@H](O)c1ccccc1 | 6%[21.4 µM] | x | 11%[21 µM] | x | x | 0%
COc1ccc2c(c[n+](C)c3c4cc5c(cc4ccc23)OCO5)c1OC | u | x | 15% | 1.3µM* | 1.3µM* | 28µM*
O=[N+]([O-])C(Br)Br | x | x | 8% | x | x | x
CN(C)C(=O)On1c(-c2ccccc2)nc2ccc(Cl)cc21 | -2% | -11% | 9% | u | 29µM* | -5%
O=C1NC(=S)N(c2ccc(Cl)cc2)C(=O)/C1=C/N1CCN(C(=O)c2ccco2)CC1 | -17% | u | 7% | -17% | -7% | 11%
Cc1ccc(NC(=O)N(Cc2ccc3c(c2)OCO3)C2CCN(Cc3ccccc3)CC2)cc1C | -14% | x | 7% | u | 29µM* | -5%
CCCC1=Nc2cc(C(=O)NCCc3ccc(OCC)cc3)ccc2Sc2ccccc21 | -8% | x | 0%[12.3 µM] | u | 21µM* | -12%
COc1ccc2[nH]c3c(c2c1)CCN1C(=O)C(CC(=O)NCc2cccc(C(F)(F)F)c2)C[C@H](C(=O)N2CCCCC2)[C@@]31C (stereo not given in full) | -4% | 0% | 4%[56.1 µM] | 10µM* | 8.2µM* | 3%
CCCCN1C(=O)NC(=O)C2(Cc3c(nc4c(C)cccn4c3=O)N3CCc4ccccc4C32)C1=O (stereo not given) | -7% | -12% | 4% | 21µM* | 16µM* | -6%
CO[C@H]1C=CCCC=CC(=O)O[C@H]([C@H](C)C(=O)CCCC2CC(=O)NC(=O)C2)C(C)=C[C@@H](C)[C@@H]1O | x | -1% | x | 16µM* | 6.5µM* | x
O=[N+]([O-])c1ccc(S(=O)(=O)NCC(c2ccco2)N2CCc3ccccc3C2)cc1 (stereo not given) | -15% | -10% | 2%[0.505 µM] | -21% | u | -17%
Cc1cccc(N(CC(=O)NCCSc2ccc(Cl)cc2)S(=O)(=O)c2ccccc2)c1C | -8% | x | x | u | u | -6%
CCOC(=O)Nc1ccc2c(c1)N(C(=O)CN(C)C)c1ccccc1CC2 | -2% | -4% | x | u | u | -24%
COC(=O)[C@H]1C[C@H]2CC[C@H](O)C[C@H]2N1CC1CC1 | x | x | 2% | x | x | x
COc1cccc2c1C(=O)c1c(O)c3c(c(O)c1C2=O)C[C@@](O)(C(=O)CO)C[C@@H]3O[C@H]1C[C@H](N)[C@H](O[C@@H]2CCCCO2)[C@H](C)O1 | x | x | x | 0.19µM* | 0.34µM* | x
COc1ccc(NS(=O)(=O)c2ccc3c(c2)CCCN3C(=O)C2CCC2)cc1OC | -2% | x | 1% | 2.6µM* | 3.7µM* | 3%
Cc1cc(-c2nc3ncccc3o2)ccc1NC(=O)c1ccccc1Br | -4% | x | 4% | -16% | u | 7%
C=CCN1C(=O)NC(=O)/C(=C/c2ccc(OC)c(COc3ccc(NC(C)=O)cc3)c2)C1=O | 0% | 11µM* | -9% | 2.6µM* | 3.7µM* | 79µM*
Nc1ccc([N+](=O)[O-])cc1N | x | x | 15% | x | x | x
ClCCN(CCCl)/C(=C\c1ccccc1)c1ccnc2ccccc12 | x | x | x | 5.6µM* | 3.5µM* | x
CCCCOc1ccc(CN2CCN(CCO)CC2)cc1 | 1% | -7% | 5% | -28% | -27% | 2%
COC(=O)C1=C(c2cc3ccccc3s2)C[C@@H]2CC[C@H]1N2C(=O)NCCCOC(C)C | x | 4% | x | 18µM* | 18µM* | -8%
CN1CCC2=C[C@H](O)[C@@H]3OC(=O)c4cc5c(cc4[C@H]3[C@H]21)OCO5 | 0%[21.4 µM] | x | -2%[56.1 µM] | x | x | 1%
COC(=O)C1=C(c2ccc(Cl)c(C(F)(F)F)c2)C[C@@H]2CC[C@H]1N2C(=O)NC1CCCCC1 | -29% | 2% | 0% | 13µM* | 21µM* | -20%
SMILES | KAT2A inh | PLK1 PBD block | TDP1 block | TDP1 cell CPT | DT40 TDP1 no CPT | VDR inhibitor
FC(F)OC(F)(F)C(F)Cl (stereo not given) | 2% | x | x | 4% | -13% | 5%
CNC(=O)Oc1ccccc1C1CCCCC1 | x | -12% | x | u | -22% | 6%
COc1cc(/C=C2\C[C@H]3[C@@H]4CC=C5C[C@@H](N6CCCC6)CC[C@]5(C)[C@H]4CC[C@]3(C)[C@H]2O)cc(OC)c1OC | x | -2% | x | 15µM* | 5.2µM* | u
C=C1[C@@H](C)[C@H]2[C@H](Cc3ccccc3)NC(=O)[C@]23OC(=O)/C=C/[C@H](O)CCC[C@@H](C)C/C=C/[C@H]3[C@@H]1O | 2% | -4% | 9% | 1.8µM* | 0.65µM* | 1%
CCOC(=O)N1CCN(c2ccc(Cl)c(Cl)c2)CC1 | -20% | -2% | 0% | u | 13µM* | -12%
Cc1[nH]c2ccccc2c1CCNCc1cccnc1 | -1% | -6% | 6% | 3% | -2% | 7%
O=C1NC(=O)C(=Cc2cn(CCOc3ccc4c(c3)OCO4)c3ccccc23)C(=O)N1 | -7%[0.501 µM] | 0% | 2% | u | 21µM* | 3%
O=c1cc(-c2ccc(O)c(O)c2)oc2c(C3O[C@H](CO)[C@@H](O)[C@H](O)[C@H]3O)c(O)cc(O)c12 (stereo not given in full) | -9% | 5% | 9% | -1% | -5% | -9%
Cc1ccccc1Cn1cccc(C(=O)Nc2cc(Cl)ccc2C#N)c1=O | -12% | x | 2% | -4% | -29% | -10%
CCN(CCO)CCn1c(Cc2ccccc2)nc2c1c(=O)n(C)c(=O)n2C | x | x | x | -10% | -14% | x
Cc1ccc(-n2c(C)cc(/C=C3/C(=O)NC(=O)N(Cc4ccco4)C3=O)c2C)cc1 | -6% | u | -3% | 0% | -3% | -2%
COc1cc2c(cc1OC)CN(c1ccc([N+](=O)[O-])c(C(F)(F)F)c1)CC2 | 17% | -14% | 5% | 16µM* | 21µM* | u
CC(=O)C1(c2ccccc2)CCN(C(=O)C2CCC(=O)N(CCc3cccc(F)c3)C2)CC1 (stereo not given) | -3% | 4% | 5% | -68% | 23µM* | -2%
Cc1coc2c1CCC(C)C2 (stereo not given) | x | x | 5% | x | x | x
CCOP(=O)(OCC)c1cccc(P(=O)(c2ccccc2)c2ccccc2)c1O | -2% | -23% | x | -120% | u | 7%
CN1C[C@H](C(=O)NC2(C)OC3(O)[C@@H]4CCCN4C(=O)[C@H](Cc4ccccc4)N3C2=O)CC2c3cccc4[nH]cc(c34)C[C@H]21 (stereo not given in full) | x | -11% | x | 16µM* | 16µM* | 8%
CN1C[C@H](C(=O)N[C@]2(C)O[C@@]3(O)[C@H]4CCCN4C(=O)[C@H](Cc4ccccc4)N3C2=O)C[C@H]2c3cccc4[nH]cc(c34)C[C@@H]21 | x | x | 18% | u | u | x
Nc1nc(O)c(-c2ccccc2)o1 | -1% | x | x | x | x | 4%
O=C1NC(=O)N(c2cccc(F)c2)C(=O)/C1=C/c1ccc(N2CCOCC2)cc1 | u | 12µM* | -9% | u | -21% | -27%

Source: PubChem
